Holding throughout (assay): glycan array binding signal (z-score within array); higher = stronger binding
What all share (details): glycan notation: IUPAC condensed, linker removed

Assay [1] addresses Man(a1-3)[Man(a1-6)]Man(a1-6)[Man(a1-3)]Man(b1-4)GlcNAc(b1-4)GlcNAc. In short, it runs like this: (§1)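 From the Consortium for Functional Glycomics database, 3228 arrays were curated, keeping only those whose protein sequence was available. Binding is given as a within-array Z-score averaged across arrays sharing a protein sequence and across linkers. Negative Z-scores can be read as non-binding.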

The target of assay [2] is Man(a1-3)[Man(a1-6)]Man(b1-4)GlcNAc(b1-4)GlcNAc. In outline: as §1
Assay [3] deals with Man(a1-3)[Man(a1-6)]Man(b1-4)GlcNAc(b1-4)[Fuc(a1-6)]GlcNAc. In short, it runs like this:
as §1

Another assay has as its target Neu5Ac(a2-3)Gal. In short, it runs like this: as §1
Assay [4] concerns the target Neu5Ac(a2-3)Gal(b1-3)GalNAc(b1-4)[Neu5Ac(a2-3)]Gal(b1-4)Glc. In short, it runs like this: as §1
The target in assay [5] is Neu5Ac(a2-3)Gal(b1-3)GlcNAc(b1-6)GalNAc. In short, it runs like this:
as §1

Assay [6] has as its target Neu5Ac(a2-3)Gal(b1-4)GlcNAc(b1-2)[Neu5Ac(a2-3)Gal(b1-4)GlcNAc(b1-6)]Man(a1-6)[Neu5Ac(a2-3)Gal(b1-4)GlcNAc(b1-2)Man(a1-3)][GlcNAc(b1-4)]Man(b1-4)GlcNAc(b1-4)GlcNAc. In outline:
as §1

Assay [7] deals with Neu5Ac(a2-3)Gal(b1-4)GlcNAc(b1-3)Gal(b1-4)GlcNAc(b1-3)[Neu5Ac(a2-3)Gal(b1-4)GlcNAc(b1-3)Gal(b1-4)GlcNAc(b1-6)]GalNAc. In short, it runs like this:
as §1

Assay [8] addresses Neu5Ac(a2-3)Gal(b1-4)[Fuc(a1-3)]GlcNAc(b1-3)Gal(b1-4)GlcNAc. In short, it runs like this:
as §1

Assay [9] has as its target Neu5Ac(a2-3)Gal(b1-4)[Fuc(a1-3)]GlcNAc(b1-6)[Gal(b1-3)]GalNAc. In short, it runs like this: as §1
Assay [10] addresses Neu5Ac(a2-3)[Neu5Ac(a2-6)]GalNAc. In short, it runs like this: as §1
For assay [11], the target named is Neu5Ac(a2-6)Gal(b1-4)GlcNAc(b1-2)Man(a1-3)[Man(a1-6)]Man(b1-4)GlcNAc(b1-4)GlcNAc. In outline: as §1
Assay [12] has as its target Neu5Ac(a2-6)Gal(b1-4)GlcNAc(b1-2)Man(a1-6)[Man(a1-3)]Man(b1-4)GlcNAc(b1-4)GlcNAc. In outline: as §1
Assay [13] concerns the target Neu5Ac(a2-6)Gal(b1-4)GlcNAc(b1-3)Gal(b1-4)GlcNAc(b1-2)Man(a1-3)[Neu5Ac(a2-6)Gal(b1-4)GlcNAc(b1-3)Gal(b1-4)GlcNAc(b1-2)Man(a1-6)]GalNAc. In outline:
as §1

Assay [14] has as its target Neu5Ac(a2-6)Gal(b1-4)GlcNAc(b1-3)Gal(b1-4)GlcNAc(b1-3)Gal(b1-4)GlcNAc(b1-2)Man(a1-3)[Neu5Ac(a2-6)Gal(b1-4)GlcNAc(b1-3)Gal(b1-4)GlcNAc(b1-3)Gal(b1-4)GlcNAc(b1-2)Man(a1-6)]GalNAc. In short, it runs like this: as §1
Assay [15] deals with Neu5Ac(a2-6)GalNAc(b1-4)GlcNAc. In outline:
as §1

The target in assay [16] is Neu5Ac(a2-8)Neu5Ac(a2-8)Neu5Ac(a2-3)[Gal(b1-3)GalNAc(b1-4)]Gal(b1-4)Glc. In short, it runs like this: as §1
A further assay deals with Neu5Ac(b2-6)GalNAc. In outline: as §1

The full list was thinned out, with the strongest signals kept by preference.

B1: HHA (Hippeastrum hybrid) (protein)
chain: MQQDCNLVLYDVDKPIWASNTGGLARDCHLNMQSDGNLVVYAPRNQVIWASNTQGENGNYVCILQKDRNVVIYGTARWATGTNIHGAGIVGVPGSAPQNTTAEMIKLVRKYLITK
B1: the “glycan array binding signal (z-score)” value was 5.15 in assay [1]; 8.3 in assay [2]; 6.07 in assay [3]; -0.214 with Neu5Ac(a2-3)Gal; -0.218 in [4]; -0.216 in [5]. Also, the “glycan array binding signal (z-score)” value is -0.221 in [6]; -0.187 in assay [7]; -0.211 in assay [8]; -0.179 in assay [9]; -0.215 in assay [10]; 0.002 in assay [11]. Also, the “glycan array binding signal (z-score)” value in assay [12] is 3.55; in [13] it was -0.165; in [14], -0.107; in [15] it was -0.222; in assay [16], -0.177; with Neu5Ac(b2-6)GalNAc, -0.213.

The values are drawn from the supplement of paper PMC8728848.
